Molecules are shown by their SMILES. Records with an inconclusive call do not appear. Activity calls are given as the source filed them. Calls follow the shape of the dose curve; as a rule, active = well fitted cell-killing curve with a large enough effect; inconclusive = small, poorly fitted or top-dose-only effect; inactive = flat fitted curve, though single readings scatter.

Drawing on PubChem BioAssay (NCATS), this text covers Potency and outcome for 18 compounds.

The nature of assay [1]: Cell Viability - LYMP2-017 (AID 972).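 Also: cells exposed to compound for 24 hours at 37 °C; nearly all actives have a fitted effect of over 55% in size.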 Also: potency is read from the fitted curve at half-maximal effect. The essentials: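 Steps: plate 2500 lymphoblastoid cells per well; incubate 5 hr at 37 C; add compound across a concentration series and incubate 24 hr at 37 C; add CellTiter-Glo and read luminescence after 30 min at room temperature; fit Hill curves for AC50.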
Assay [2] is described as follows: Cell Viability - LYMP2-019 (AID 973). Also: nearly all actives have a fitted effect of over 55% in size. Also: potency is read from the fitted curve at half-maximal effect. The method in brief: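 Cells plated at 2500/well and allowed 5 hr at 37 C before compound addition. After 24 hr incubation, CellTiter-Glo reagent was added, plates sat 30 min at room temperature, and luminescence was recorded.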
Assay [3] can be described thus: Cell Viability - LYMP2-021 (AID 974).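 Also: compound exposure lasts 24 hours at 37 °C; nearly all actives have a fitted effect of over 55% in size.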 Also: potency is read from the fitted curve at half-maximal effect. The essentials: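 Concentration-response cytotoxicity in a human lymphoblastoid line: 24 hr treatment at 37 C in complete culture medium, tetraoctylammonium bromide as positive control, luminescent ATP quantitation as viability measure.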
The nature of assay [4]: Cell Viability - LYMP2-023 (AID 975).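 Also: cells exposed to compound for 24 hours at 37 °C; nearly all actives have a fitted effect of over 55% in size.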 Also: potency is read from the fitted curve at half-maximal effect. The essentials: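 Concentration-dependent drop in intracellular ATP measures acute cytotoxicity in a human lymphoblastoid line treated for 24 hours in complete culture medium. AC50 values are taken from Hill-equation fits of qHTS data.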
Assay [5] is described as follows: Cell Viability - LYMP2-025 (AID 976). Also: series mostly up to about 92 µM. The essentials: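 In qHTS format, LYMP2-025 lymphoblastoid cells in complete culture medium received compound for 24 hr; ATP-based CellTiter-Glo signal gave viability, with AC50 derived by Hill equation.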
Assay [6] is described as follows: Cell Viability - LYMP2-002 (AID 977). Also: series mostly up to about 92 µM. The method in brief: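 Luminescent ATP readout (CellTiter-Glo, 30 min room temperature) after 24 h compound exposure at 37 C of a human lymphoblastoid line, 2500 cells/well. AC50 values derived by standard Hill fitting of qHTS concentration-response data.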
Assay [7] can be described thus: Cell Viability - LYMP2-006 (AID 978).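 Also: cells exposed to compound for 24 hours; nearly all actives have a fitted effect of over 60% in size.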 Also: potency is read from the fitted curve at half-maximal effect. The method in brief:
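Human lymphoblastoid cells (LYMP2-006), 2500/well in complete medium, were treated with compound for 24 hr at 37 C. Cellular ATP was read by CellTiter-Glo luminescence after 30 min, and AC50 values came from Hill-equation fits of concentration-response data.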

A short description of assay [8]: Cell Viability - LYMP2-007 (AID 979).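 Also: cells exposed to compound for 24 h before reading; nearly all actives have a fitted effect of over 60% in size.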 Also: potency is read from the fitted curve at half-maximal effect. The essentials: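 Acute toxicity is scored as a concentration-dependent fall in intracellular ATP in human lymphoblastoid cells treated 24 hr at 37 C, measured by luciferase luminescence; Hill-equation modelling yields AC50.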
Assay [9] can be described thus: Cell Viability - LYMP2-008 (AID 980). Also: nearly all actives have a fitted effect of over 60% in size. Also: potency is read from the fitted curve at half-maximal effect. The essentials: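 Acute cytotoxicity is scored as concentration-dependent loss of cellular ATP in a human lymphoblastoid line after 24 hr treatment at 37 C. ATP is quantified by luciferase luminescence.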
Assay [10] in a line: Cell Viability - LYMP2-010 (AID 981). Also: potency is read from the fitted curve at half-maximal effect. The method in brief: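 Acute toxicity is scored as a concentration-dependent loss of cellular ATP in human lymphoblastoid cells after 24 hr compound exposure in complete medium. Tetraoctylammonium bromide is the positive control.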

As to `Nc1ncnc2c1ncn2[C@H]1CC[C@@H](CO)O1`, the Potency result in [1], in assay [2], in [3], in assay [4], in [7] and in assay [8] was “inactive” throughout. Moreover, the Potency entry in assay [9] and in assay [10] was “inactive” each time. Besides, the compound was classed as inactive in assay [5] and in assay [6].
For `ClC(Cl)Cl`, the Potency entry in assay [1], in [2], in assay [3], in assay [4], in assay [7] and in assay [8] was “inactive” each time. Moreover, the Potency result in assay [9] and in [10] was “inactive” throughout. For the same compound, the outcome in [5] and in assay [6] was inactive.
For `COC(=O)c1ccccc1O`, the Potency result in [1], in assay [2], in assay [3], in assay [4], in assay [7] and in assay [8] was “inactive” in each case. Also, the Potency entry in [9] and in assay [10] was “inactive” each time. For the same compound, the call in [5] and in assay [6] was inactive.
As to `Oc1cccc(O)c1O`, the Potency entry in assay [1], in assay [2], in assay [4], in [7] and in assay [9] was “inactive” in each case. In addition, the result in [5] and in assay [6] was inactive.
On to `NC(N)=O`, for which the Potency result in [1], in [2], in [3], in assay [4], in assay [7] and in assay [8] was “inactive” throughout. Also, the Potency result in assay [9] and in [10] was “inactive” each time. Moreover, the result in [5] and in assay [6] was inactive.
Regarding `C[C@H](CCC(=O)O)[C@H]1CC[C@H]2[C@@H]3CC[C@@H]4C[C@H](O)CC[C@]4(C)[C@H]3C[C@H](O)[C@]12C`, the Potency entry in assay [1], in assay [2], in assay [3], in assay [4], in assay [7] and in assay [8] was “inactive” each time. Besides, the Potency entry in assay [9] and in assay [10] was “inactive” each time. Further, the compound was classed as inactive in [5] and in assay [6].
As to `Nc1ccc(N=Nc2ccccc2)c(N)n1`, the Potency entry in [1], in assay [2], in assay [3], in assay [4], in assay [7] and in assay [8] was “inactive” in each case. For the same compound, the Potency entry in assay [9] and in assay [10] was “inactive” each time. The compound was classed as inactive in assay [5] and in [6].
In the case of `C=C1C(CCl)(CCl)C2(Cl)C(Cl)C(Cl)C1(Cl)C2(Cl)Cl` (stereo not drawn), the Potency in assay [1] is 50.1 µM (active); in [2], 39.8 µM (active); in assay [3], 50.1 µM (active); in assay [4], 50.1 µM (active); in assay [7], 50.1 µM (active); in [8] it was 39.8 µM (active). The Potency in [9] was 31.6 µM (active); in assay [10], 39.8 µM (active).
As to `c1ccc2ccccc2c1`, the Potency result in assay [1], in assay [2], in assay [3], in [4], in assay [7] and in [8] was “inactive” throughout. Moreover, the Potency result in [9] and in assay [10] was “inactive” each time. The compound was called inactive in assay [5] and in [6].
Consider `C/C=C/C=C/C(=O)O`, for which the Potency entry in [1], in [2], in assay [3], in assay [4], in assay [7] and in assay [8] was “inactive” throughout. The Potency result in [9] and in assay [10] was “inactive” in each case. Besides, the call in [5] and in [6] was inactive.
Turning to `Nc1nccs1`, the Potency entry in assay [1], in assay [2], in assay [3], in assay [4], in assay [7] and in assay [8] was “inactive” each time. Further, the Potency entry in [9] and in [10] was “inactive” each time. Further, the compound was classed as inactive in assay [5] and in assay [6].
In the case of `CC1=CCC2CC1C2(C)C` (stereo not drawn), the Potency result in [1], in assay [2], in [3], in [4], in [7] and in [8] was “inactive” each time. The Potency result in [9] and in assay [10] was “inactive” in each case. The compound was called inactive in assay [5] and in [6].
On to `C[C@H](CCC(=O)O)[C@H]1CC[C@H]2[C@@H]3[C@H](O)C[C@@H]4C[C@H](O)CC[C@]4(C)[C@H]3C[C@H](O)[C@]12C`, for which the Potency entry in [1], in [2], in assay [3], in assay [4], in [7] and in [8] was “inactive” throughout. The Potency result in assay [9] and in assay [10] was “inactive” in each case. For the same compound, the outcome in [5] and in [6] was inactive.
Turning to `CO/N=C(/C(=O)N[C@@H]1C(=O)N2C(C(=O)O)=C(COC(N)=O)CS[C@H]12)c1ccco1`, the Potency entry in [1], in assay [2], in assay [3], in [4], in [7] and in assay [8] was “inactive” each time. The Potency result in assay [9] and in assay [10] was “inactive” in each case. The compound was classed as inactive in assay [5] and in assay [6].
For the compound `NCCN`, the Potency entry in assay [1], in assay [2], in assay [3], in [4], in assay [7] and in assay [8] was “inactive” each time. Also, the Potency entry in assay [9] and in assay [10] was “inactive” each time. The outcome in [5] and in [6] was inactive.
With `OB(O)O`, the Potency result in [1], in [2], in assay [3], in assay [4], in assay [7] and in assay [8] was “inactive” in each case. Further, the Potency result in assay [9] and in assay [10] was “inactive” throughout. Further, the call in [5] and in assay [6] was inactive.
Regarding `[O-][N+](=Nc1ccccc1)c1ccccc1`, the Potency result in assay [1], in assay [2], in [3], in assay [4], in assay [7] and in assay [8] was “inactive” each time. Further, the Potency result in assay [9] and in assay [10] was “inactive” each time. Also, the compound was called inactive in assay [5] and in [6].
Consider `CC(C)(C)CC(C)(C)c1ccc(OCCO)cc1`, for which the Potency result in assay [1], in [3], in assay [4], in [7], in assay [8] and in assay [9] was “inactive” throughout. Also, the Potency result in assay [10] was “inactive”. In addition, the call in assay [6] was inactive.
